Here are results for 34 molecules from PubChem BioAssay (NCATS).

The nature of assay [1]: qHTS assay for small molecule agonists of the antioxidant response element (ARE) signaling pathway (AID 651741; active = well fitted activation curve with a large enough effect in the signal ratio; the % refers to the signal ratio; also: potency is read from the fitted curve at half-maximal effect; as to activation: % of control where 0% means no effect). The method, boiled down:
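Agonist activity is measured as ARE-driven beta-lactamase expression in a stable HepG2 reporter line, using 16 h compound treatment at 37 C and a FRET substrate fluorescence readout after 2 h.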
Background: In qHTS, concentration-response curves come from the screen itself.

Assay [2] is described as follows: qHTS assay for small molecule activators of the p53 signaling pathway (AID 651743; active = well fitted activation curve with a large enough effect in the signal ratio, not every such curve was filed as active; the % refers to the signal ratio; also: % of control where 0% means no effect). The following applies: HCT-116 p53RE-bla, beta-lactamase FRET ratio, 16 h; stronger effect = higher value. The method, boiled down: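 A beta-lactamase reporter under p53 response element control, stably carried by HCT-116 cells, reported pathway activation. Test compounds were applied for 16 hours at 37 C, and fluorescence was measured 2 hours after adding the B/G FRET substrate.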

A short description of assay [3]: qHTS assay for small molecule activators of the nuclear factor-kappa B (NF-kB) signaling pathway (AID 651749; active = well fitted activation curve with a large enough effect in the signal ratio; the % refers to the signal ratio; also: potency is read from the fitted curve at half-maximal effect; as to activation: % of control where 0% means no effect). The following applies: NF-kB-bla ME-180 cells, beta-lactamase FRET ratio, 16 h; activation: stronger effect = higher value. A digest of the protocol: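 FRET-based beta-lactamase detection in ME-180 cells reports NF-kB response-element-driven transcription following overnight (16 hr) compound treatment.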

The nature of assay [4]: qHTS assay for small molecule disruptors of the mitochondrial membrane potential - 1 hr assay (AID 651754; calls by dose curve; also: nearly all actives have a fitted effect of over 35% in size; also: potency is read from the fitted curve at half-maximal effect). The method, boiled down:
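Read-out: dye fluorescence at 490 nm ex/535 nm em (monomers) and 540 nm ex/590 nm em (aggregates) in HepG2 cells. Compound exposure 1 hr at 37C, followed by 30 min dye loading.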

The nature of assay [5]: qHTS Assay for Identification of Small Molecule Agonists for NFkB Signaling Pathway. (AID 624478).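 Also: compounds tested together with TNF alpha at its EC50 of 10 pM; 0% is about no effect.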 As to the method: The TNF alpha/NFkB signaling pathway was assayed in NFkB-bla cells (Invitrogen), a ME-180 cervical carcinoma line containing a stably integrated beta-lactamase reporter gene controlled by a NFkB response element. This reporter is induced by TNF alpha at 10 pM EC50 and inhibited by the proteosome inhibitor MG-132 at approximately 100 nM IC50. The assay was screened at the EC50 of TNF alpha activation to identify activators of TNF alpha/NFkB signaling
Cells were trypsinized, washed in assay medium (AM, OPTI MEM with 0.5% fetal bovine serum, 0.1 mM nonessential amino acids, 1 mM sodium pyruvate, 10mM HEPES pH 7.3, 100U/ml penicillin, and 100 ug/ml streptomycin) and plated at 1000 cells/5 uL/well into black clear-bottom 1536 well plates. After an overnight incubation at 37 C and 5% CO2, 23 nL of compound were delivered by a pin tool, 1 uL of TNF alpha (10 pM final concentration in AM) was added and plates were incubated at 37 C for 5 hrs. One uL of LiveBLAzerTM detector mix (Invitrogen) was added, the plates incubated at room temperature for 2 hrs, and fluorescence intensity at 460 and 530 nm emission was measured at 405 nm excitation by an Envision (Perkin Elmer).

The nature of assay [6]: qHTS Assay for Identification of Small Molecule Antagonists for NFkB Signaling Pathway. (AID 624479; calls by dose curve;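 also: pathway stimulated with TNF alpha; % is scaled to controls: 0 for no effect and ±100 for the full control effect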).
Assay [7] is described as follows: Cell Proliferation Assay against the TMD8 Cell Line (AID 651645).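 Also: cells exposed to compound for 48 h before reading.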 The following applies: TMD8 DLBCL cell line proliferation/viability; at 46.1 µM (top of the series) unless noted. The method, boiled down:
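Seed log-phase TMD8 cells in RPMI containing 5% FBS, add compounds at once, incubate 48 hours at 37C. Equilibrate to room temperature, add CellTiter-Glo, read luminescence after 15 minutes and express relative to DMSO and bortezomib controls.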

Assay [8] can be described thus: Cell Proliferation Assay against the HBL1 Cell Line (AID 651646).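 Also: cells exposed to compound for 48 h before reading.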 As to conditions: HBL1 DLBCL cells; at 46.1 µM (top of the series) unless noted. The method, boiled down:
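CellTiter-Glo luminescence after 48 h compound exposure at 37C gives percent activity, with DMSO as 100% and 9.2 uM bortezomib final as 0%. Cells: 500 log-phase HBL1 per well, RPMI plus 5% FBS.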

Assay [9] in a line: Cell Proliferation Assay against the TMD8 Cell Line (Caspase readout at 16 hrs) (AID 651712). Also: potency is read from the fitted curve at half-maximal effect. A digest of the protocol: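 Caspase-Glo luminescence measured apoptosis after a 16 h, 37 C compound exposure of TMD8 cells (500 cells/well, 5% FBS RPMI). DMSO set 0% and bortezomib at 9.2 uM final set 100% activity.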
Assay [10] can be described thus: Cell Proliferation Assay against the TMD8 Cell Line (Caspase readout at 8 hrs) (AID 651713). Also: potency is read from the fitted curve at half-maximal effect. A digest of the protocol:
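Apoptosis readout: caspase 3/7 luminescence (Caspase-Glo), 15 min RT. Cells: TMD8, 500/well, RPMI + 5% FBS, no phenol red. Exposure 8 h, 37C. % activity vs DMSO = 0, bortezomib 9.2 uM final = 100.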

“And” between values parts separate entries of the source, which are not always exact repeats. Identical values can stand only once. Records with an inconclusive call do not appear. The source made the active and inactive calls. Unless noted, calls follow the shape of the dose curve; as a rule, active = well fitted curve in the direction sought with a large enough effect; inconclusive = small, poorly fitted or top-dose-only effect, or another doubt; inactive = no such curve, though single readings can be large; an effect the other way counts as inactive or inconclusive.

As for `O=C1c2c(O)cccc2Cc2cccc(O)c21`, the Potency result in assay [1] was “inactive”. For the same molecule, the activation in assay [2] is -1.03% (inactive).

In the case of `Oc1cccc(O)c1`, the activation is 5.92% (inactive) in [2] and -1.45% (inactive) in assay [3]. Besides, the Potency entry in assay [4] is “inactive”.

In the case of `Nc1ccc(S(=O)(=O)Nc2nccs2)cc1`, the Potency entry in assay [1] was “inactive”. Further, the figures for the activation in assay [2] and in assay [3] were -5.45% (inactive) and 0.351% (inactive), respectively.

With `CNC(=O)Oc1ccc2c(c1)[C@]1(C)CCN(C)[C@@H]1N2C`, the activation is -2.62% (inactive) in assay [2] and 1% (inactive) in assay [3].

Regarding `CCCCC(CC)COC(=O)c1ccccc1O` (centres undefined), the activation in assay [2] was 0.46% (inactive); in assay [3] it was -1.39% (inactive).

Consider `COc1ccc(Cl)cc1C(=O)NCCc1ccc(S(=O)(=O)NC(=O)NC2CCCCC2)cc1`, for which the activation in assay [2] is -6.63% (inactive); in assay [3] it was -2.47% (inactive).

On to `CN(C)CCC=C1c2ccccc2CCc2ccccc21`, for which the Potency entry in assay [1] is “inactive”. Also, the activation in assay [2] was -8.64% (inactive) and -6.53% (inactive).

In the case of `CC(O)CN(CCN(CC(C)O)CC(C)O)CC(C)O` (centres undefined), the activation is -6.2% (inactive) in assay [2] and -0.0736% (inactive) in [3].

Take `NC(=O)N/N=C/c1ccc([N+](=O)[O-])o1`: the Potency in assay [1] is 17.2 µM (active) and 21.1 µM (active). Also, the activation is -0.844% (inactive) and -0.297% (inactive) in [2]; -2.02% (inactive) and 0.212% (inactive) in assay [3].

Take `NCCNCCNCCNCCN`: the Potency entry in [1] was “inactive”. In addition, in [3], the activation was -1.8% (inactive) and -0.273% (inactive).

Consider `NC(=O)c1ncn([C@@H]2O[C@H](CO)[C@@H](O)[C@H]2O)c1N`, for which the molecule was classed as inactive in assay [5] and in assay [6]. For the same molecule, in assay [7], the viability (% of control) is 128%. Moreover, the viability, percent of control in assay [8] was found to be 159%. Besides, the Potency entry in assay [9] and in assay [10] was “inactive” each time.

Consider `COC(=O)C1=C(C)NC(C)=C(C(=O)OC)C1c1ccccc1[N+](=O)[O-]`, for which the activation in assay [2] was -2.95% (inactive). Besides, in [4], the Potency result is “inactive”.

As for `NC(=O)c1ncn([C@@H]2O[C@H](CO)[C@@H](O)[C@H]2O)n1`, the Potency entry in assay [1] is “inactive”.

Consider `CC12CCC(CC1)C(C)(C)O2`, for which the Potency entry in assay [1] is “inactive”. In addition, the activation in assay [2] is -1.89% (inactive).

For the molecule `CCCCCCCCCCCCOS(=O)(=O)O`, the Potency entry in assay [1] and in assay [4] was “inactive” each time.

For the molecule `Cc1cccc(Nc2cc(Cl)nc(SCC(=O)O)n2)c1C`, the Potency result in [1] was “inactive”. In addition, the figures for the activation in assay [2] and in [3] were 4.88% (inactive) and 3.82% (inactive), respectively.

Turning to `NCCNCCNCCN`, the Potency result in assay [1] was “inactive”. For the same molecule, in assay [2], the activation was -2.15% (inactive).

As to `CCCc1c(OCCCCc2nn[nH]n2)ccc(C(C)=O)c1O`, the values for the activation in assay [2] and in [3] were 16.1% (inactive) and -0.919% (inactive), respectively.

Consider `O=C1O[C@H]([C@@H](O)CO)C(O)=C1O`, for which the Potency in assay [1] is 61.1 µM (active). The activation in assay [2] was -0.0449% (inactive) and -0.779% (inactive).

With `C[C@]12CC[C@@H]3c4ccc(O)cc4CC[C@H]3[C@@H]1CCC2=O`, the activation in assay [2] is 0.661% (inactive); in [3] it was -1.43% (inactive).

As for `CCCCOC(=O)c1ccc(O)cc1`, the Potency in assay [1] was 30.6 µM (active). Besides, the activation in [2] was 1.4% (inactive) and -3.01% (inactive).

For the molecule `O=C1Nc2ccc(Cl)cc2[C@@](C#CC2CC2)(C(F)(F)F)O1`, in [7], the viability (% of control) was found to be 3.1% [at 92.2 µM]. Also, the viability, percent of control in assay [8] is 2.9% [at 92.2 µM]. The Potency in assay [10] is 17.1 µM (active).

`Oc1cn2c(n1)Nc1ccc(Cl)c(Cl)c1C2`: the viability (% of control) in [7] is 87.9%. For the same molecule, the viability, percent of control in assay [8] was found to be 58.4%. Further, the Potency result in assay [9] and in assay [10] was “inactive” each time.

For the molecule `CN(C)CCCN1c2ccccc2CCc2ccccc21`, the activation in [2] was -6.39% (inactive).

`CC(CN1c2ccccc2Sc2ccccc21)N(C)C` (centres undefined): the activation in assay [2] was -4.88% (inactive). Also, the Potency in assay [3] is 25.1 µM (active).

In the case of `CC(O)COc1ccccc1` (centres undefined), the Potency result in assay [1] was “inactive”. For the same molecule, the figures for the activation in [2] and in [3] were 2.15% (inactive) and -2.71% (inactive), respectively.

For the molecule `COc1ccccc1O`, the Potency result in assay [1] was “inactive”. The activation in [2] was -3.15% (inactive) and 0.213% (inactive) and 1.06% (inactive); in [3] it was -1.13% (inactive) and -0.291% (inactive) and -0.304% (inactive).

`CC(=O)O[C@@]12CO[C@@H]1C[C@H](O)[C@@]1(C)C(=O)[C@H](O)C3=C(C)[C@@H](OC(=O)[C@H](O)[C@@H](NC(=O)OC(C)(C)C)c4ccccc4)C[C@@](O)([C@@H](OC(=O)c4ccccc4)[C@H]21)C3(C)C`: the result in assay [5] and in assay [6] was inactive. The viability (% of control) in assay [7] came out at 32.1%. Besides, the viability, percent of control in assay [8] was found to be 69%. The Potency in assay [9] was 37.2 µM (active). Moreover, the Potency result in assay [10] is “inactive”.

Turning to `CN(C)CCOC(C)(c1ccccc1)c1ccccn1` (centres undefined), the Potency result in assay [1] was “inactive”. For the same molecule, the activation in assay [2] is 2.16% (inactive).

For the molecule `CCOC(=O)c1ccc(O)cc1`, in assay [2], the activation is -7.13% (inactive).

`CN(C)CCCN1c2ccccc2Sc2ccc(Cl)cc21`: the activation in [2] is 10.1% (inactive).

Consider `Cc1cc2nc3c(=O)[nH]c(=O)nc-3n(C[C@H](O)[C@H](O)[C@H](O)CO)c2cc1C`, for which the activation in assay [2] is -9.36% (inactive). In assay [4], the Potency was 5.96 µM (active).

With `CC1(C)[C@@H]2CC[C@@]1(C)C(=O)C2`, the Potency entry in [1] was “inactive”. For the same molecule, the activation in [2] is 0.0082% (inactive); in [3] it was -0.497% (inactive).

As to `Cc1c(O)cccc1C(=O)N[C@@H](CSc1ccccc1)[C@H](O)CN1C[C@H]2CCCC[C@H]2C[C@H]1C(=O)NC(C)(C)C`, the Potency in assay [1] is 26.6 µM (active); in assay [4], 42.2 µM (active). In addition, the activation in assay [2] is 10.5% (inactive); in assay [3], 4.91% (inactive).
